Source: PubChem BioAssay (several laboratories)
A selection: hits, their analogues and other compounds. The true share with any hit is near 1.9%.
EP2 modulator: EP2 receptor (human) modulation; P43116; EP2-expressing cells, cAMP HTRF FRET, PGE2 co-stimulation; induction, % at 25 µM; 260,000 compounds, 0.83% hits;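 active = compounds whose cAMP rise, as percent of the full-agonist control response, exceeds 60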;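 also: rat C6 glioma line stably carrying human EP2 under a CMV promoter; the protocol text gives 20 µM as final concentration; 100% = response of wells given 1 µM PGE2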
Target sequence (P43116 whole entry, looked up): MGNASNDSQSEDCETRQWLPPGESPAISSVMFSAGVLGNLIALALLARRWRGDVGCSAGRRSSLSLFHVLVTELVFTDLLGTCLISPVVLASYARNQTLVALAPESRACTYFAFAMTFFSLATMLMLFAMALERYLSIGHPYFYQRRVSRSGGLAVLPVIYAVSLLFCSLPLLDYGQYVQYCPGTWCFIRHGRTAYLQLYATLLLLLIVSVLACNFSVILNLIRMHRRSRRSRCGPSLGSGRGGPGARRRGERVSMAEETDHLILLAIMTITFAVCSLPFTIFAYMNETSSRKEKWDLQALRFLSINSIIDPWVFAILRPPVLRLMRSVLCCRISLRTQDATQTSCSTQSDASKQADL
S1P4 antag: blocks the human S1P4 receptor | S1P4-expressing cells, antagonist mode, reporter read-out | inhibition, % at 4.98 µM | 220,000 compounds, 0.26% hits | AID 1510; in the data active = inhibition above about 29%;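 also: 0% = wells stimulated with agonist and 100% = vehicle wells without agonist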
S1P4 ag: activates the human S1P4 receptor; activation, % at 4.98 µM; O95977; AID 1509; S1P4-expressing cell line, agonist reporter assay; 220,000 compounds, 0.35% hits; in the data active = activation above about 11%;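 also: 0% = DMSO vehicle and 100% = reference agonist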
PGE2 EP2 inh: inhibitors of human EP2 prostaglandin E2 receptor | P43116 | C6 glioma cells expressing human EP2, cAMP TR-FRET; cells stimulated with saturating PGE2 | inhibition, % at 25 µM | 260,000 compounds, 0.52% hits;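 active = percent inhibition above 40 after rounding to a whole number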;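 also: rat C6 glioma host cells with rolipram phosphodiesterase inhibitor present; the protocol text gives 20 µM as final concentration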
S1P3 antag: S1P3 (human) receptor antagonism; Q99500; CHO S1P3 NFAT-BLA reporter, FRET fluorescence, antagonist mode; inhibition, % at 4.98 µM; 170,000 compounds, 0.27% hits; AID 485;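 active = inhibition above the plate cutoff, the mean inhibition of test wells on that plate plus 3 SD, cut at about 28% in these data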;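 also: cells challenged with S1P at its EC80 of 0.8 µM; blue over green emission ratio from cleaved BLA substrate after 4 h stimulation; 0% = S1P-stimulated wells and 100% = unstimulated DMSO-only wells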
S1P4 antag cf: confirmation of human S1P4 receptor antagonists; shares compounds with S1P4 antag; S1P4-expressing cell line, antagonist mode, reporter read-out; inhibition, % at 4.98 µM; 520 compounds, 71% hits; AID 1524; in the data active = inhibition above about 30%
S1P1 antagonist: human S1P1 antagonism as S1P4 antagonist counter-screen. shares compounds with S1P4 antag. cell-based S1P1 antagonist counterscreen, inhibition. inhibition, % at 4.98 µM. 520 compounds, 37% hits. AID 1564; in the data active = inhibition above about 40%;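 also: receptor stimulated with S1P near its EC80; 0% = agonist stimulated wells and 100% = vehicle only wells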
An asterisk follows results filed as active; / = not tested or not shown.

SMILES | EP2 modulator | S1P4 antag | S1P4 ag | PGE2 EP2 inh | S1P3 antag | S1P4 antag cf | S1P1 antagonist
CC(C)(C)OC(=O)N1CC=C2C(C#N)=C(N)C(C#N)(C#N)C(c3ccc(F)c(F)c3)C2C1 (centres undefined) | -19 | / | / | 10 | / | / | /
C/C(CCC12CC3CC(CC(C3)C1)C2)=N\NC(N)=S | 38 | 16 | -2 | 11 | / | / | /
CC(C)NC(=O)CSCc1c(F)cccc1Cl | 22 | 57* | -1 | 3 | / | -3 | -6
CCCNC(=S)N(Cc1ccc2c(c1)OCO2)Cc1cc2cc(CC)ccc2[nH]c1=O | -36 | / | / | 8 | / | / | /
O=C(Oc1ccc(Br)cc1C(=O)/C=C/c1ccccc1F)c1ccco1 | / | 41* | 1 | / | / | 94* | 34
C/C(CC(C)(C)C1CCCCC1)=N\NC(N)=S | -16 | 48* | -1 | 10 | / | 67* | -11
O=C1/C(=C/c2ccncc2)CCC/C1=C\c1ccncc1 | -82 | 83* | -1 | 12 | -23 | 99* | 5
CC1(C)O[C@@H]2C[C@H]3[C@@H]4C[C@H](F)C5=CC(=O)CC[C@]5(C)[C@H]4[C@@H](O)C[C@]3(C)[C@]2(C(=O)CO)O1 | 12 | 59* | -1 | 15 | -18 | 0 | 17
Cc1cc(C)c2[nH]c(=O)c(CN(CCc3ccccc3)C(=O)C3CCCCC3)cc2c1 | 31 | / | / | 11 | / | / | /
Cc1cccc(-n2c(=S)[nH]c3nc4c(cc3c2=O)COC(C)(C)C4)c1 | -7 | -9 | 3 | 11 | -19 | / | /
COC(=O)CCS(=O)(=O)c1nc(-c2ccccc2)cc(C(F)(F)F)n1 | -15 | 60* | 1 | 6 | / | 113* | 34
Cc1[nH]c2ccccc2c1/C=N/NC(=O)c1cccc([N+](=O)[O-])c1 | -104 | -16 | -4 | 22 | -17 | / | /
CC[C@@H](C)[C@H](NC(=O)OC(C)(C)C)c1nnc(S(=O)(=O)Cc2cc(C)ccc2C)o1 | -22 | 57* | -4 | 10 | -7 | 105* | 35
C=C1C(=O)C=C2CN(C(=O)c3ccccc3)[C@@](Cc3ccc(F)cc3)(C(=O)OC)[C@@H]12 | -44 | 60* | -1 | 92* | 0 | 119* | 143*
O=C(Nc1ccc(F)cc1F)Nc1ccccc1C(=O)NCCN1CCNC1=O | -17 | 31* | 0 | 14 | -19 | -14 | 11
O=C(O)CSc1ncnc2c1oc1ccccc12 | 14 | -1 | 4 | -1 | / | / | /
CC(=O)Cn1ncc(Br)c(Br)c1=O | 19 | 33* | -2 | 12 | -6 | 111* | 51*
Cc1ccc(S(=O)(=O)CCN2C=CC(C(F)(F)F)=NCC2)cc1 | 9 | 33* | 0 | 15 | -13 | -3 | -12
S=c1[nH]nc(-c2cc(-c3ccsc3)n[nH]2)n1-c1cccc2ccccc12 | 47 | -15 | -1 | 8 | -12 | / | /
O=S(=O)(O)c1cccc(N=Nc2c(O)ccc3ccccc23)c1 | -7 | 9 | 1 | 2 | -11 | / | /
COC(=O)c1cc(=O)n(Cc2ccco2)c(=Nc2ccc(F)c(Cl)c2)s1 | 21 | 34* | 0 | 10 | 0 | 102* | 60*
COc1ccc(Nc2cc(C)c3ccc(O)cc3n2)cc1 | -29 | 88* | 0 | 9 | -6 | 65* | 30
CN(C(=O)CSc1nc(-c2cccs2)cc(C(F)(F)F)n1)c1ccccc1 | 47 | / | / | 9 | / | / | /
Cc1ccc(-n2nnnc2C(Cl)c2nnnn2-c2ccc(C)cc2)cc1 | 1 | 47* | 4 | 13 | -8 | 74* | 22
O=C(Nc1ccc(Cl)cc1)c1cccnc1N1CCCCC1 | 36 | 95* | 1 | 3 | / | 2 | 11
COC(=O)c1ccc2c(c1)C(C)(C)C(/C=C/c1ccc(O)cc1)=[N+]2C | -15 | 42* | -1 | 7 | / | 120* | 157*
CCCC(=O)N1CCN(c2ccc(NC(=O)c3ccc([N+](=O)[O-])o3)cc2Cl)CC1 | -47 | 87* | 0 | 27 | 6 | 99* | 49*
CCC(c1nnnn1C(C)(C)C)N(Cc1ccccc1Cl)Cc1cc2cc(C)cc(C)c2[nH]c1=O (centres undefined) | 44 | / | / | 14 | / | / | /
CCN(CC)c1cc(C)c(C#N)c2nc3ccccc3n12 | -1 | 4 | 0 | 8 | 6 | / | /
Cc1ccc(S(=O)(=O)NCCNC(=O)c2ccccc2)cc1 | 8 | -3 | -1 | 4 | -19 | / | /
